Results from PubChem BioAssay.
Calls of active or inactive are those of the source.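 How the source made its calls: active means viability loss from added drug above about 55%, and viability with drug at most 40%, in both replicates (limit read from the data, passing the limit was not always enough); inconclusive means both conditions met in only one replicate; inactive means neither replicate meets both conditions.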

assay: MRP1 drug-resistance reversers in H69AR cells – cell-based, doxorubicin co-treatment, pilot screen (AID 601); conditions: H69AR cells + 2 uM doxorubicin, CellTiter-Glo, 72 h; at 10 µM; hits give high values

For `CN(c1ccccc1C(=O)N1CCN(c2cccc(Cl)c2)CC1)S(C)(=O)=O`, which differential viability (reversal) is on record?
The differential viability (reversal) was -0.775% (inactive).

For `CCCn1nc(CC(=O)O)c2ccccc2c1=O`, which differential viability (reversal) is on record?
The differential viability (reversal) was 8.11% (inactive).

For `COc1cccc(Nc2nc(=O)[nH]nc2C)c1`, which differential viability (reversal) is on record?
The differential viability (reversal) was 10.9% (inactive).

Which differential viability (reversal) does the source give for `CCN(CC)CCN1C(=O)C(O)=C(C(=O)c2cccs2)C1c1ccc(C)o1` (centres undefined) here?
The differential viability (reversal) was 5.08% (inactive).

With `Cc1ccc(CCSCC(=O)O)cn1` as the compound, how does the differential viability (reversal) read?
Its differential viability (reversal) is 2.9% (inactive).

Which differential viability (reversal) does the source give for `Cn1c(=O)c2c(nc(-n3ccnc3)n2C)n(C)c1=O` here?
The differential viability (reversal) was 8.81% (inactive).

Which differential viability (reversal) does the source give for `COc1ccc(C2C(C#N)=C(N)Oc3cc4c(cc32)OCO4)cc1` (centres undefined) here?
The differential viability (reversal) was -49.4% (inactive).

Which differential viability (reversal) does the source give for `CCCc1cc(=O)[nH]c(/N=C(\N)Nc2ccccc2)n1` here?
The differential viability (reversal) was -13.9% (inactive).

For `CCCCCn1c(CN(C)Cc2ccccc2)nc2c1c(=O)n(C)c(=O)n2C`, which differential viability (reversal) is on record?
Its differential viability (reversal) is 11.4% (inactive).

Which differential viability (reversal) does the source give for `Cc1cccc(OCC(=O)Nc2ccccc2N2CCN(C(=O)C(C)C)CC2)c1C` here?
The differential viability (reversal) was 2.79% (inactive).

With `CCNc1oc(COc2cccc(C)c2)nc1C#N` as the compound, how does the differential viability (reversal) read?
The differential viability (reversal) was 13.8% (inactive).

For `C=C(C)COc1ccc(-c2n[nH]c(C)c2-c2ccccc2)c(O)c1`, which differential viability (reversal) is on record?
The differential viability (reversal) was 7.88% (inactive).

For `C=CCn1c(SCc2cc(=O)n3ccsc3n2)nnc1C1CCCCC1`, which differential viability (reversal) is on record?
The differential viability (reversal) was 17.5% (inactive).

For `Cc1nnc(NC2CCCCC2)[nH]c1=O`, which differential viability (reversal) is on record?
Its differential viability (reversal) is 6.85% (inactive).

For `CCc1cc(-c2[nH]ncc2-c2ccc3c(c2)OCO3)c(O)cc1O`, which differential viability (reversal) is on record?
Its differential viability (reversal) is -14.2% (inactive).

Which differential viability (reversal) does the source give for `CCn1nnc(NC(=O)c2ccccc2Br)n1` here?
Its differential viability (reversal) is 10.5% (inactive).

With `O=S(=O)(c1ccc2c(c1)OCCO2)N(Cc1ccc(F)cc1)Cc1nnc(-c2cccs2)o1` as the compound, how does the differential viability (reversal) read?
The differential viability (reversal) was 8.63% (inactive).

Which differential viability (reversal) does the source give for `Nc1nnc(Cc2ccc(Cl)cc2)s1` here?
Its differential viability (reversal) is 15.6% (inactive).

Which differential viability (reversal) does the source give for `Cc1onc(-c2ccccc2)c1C(=O)N1CCCSC1=Nc1ccccc1` here?
Its differential viability (reversal) is 5.92% (inactive).

For `O=C(Nc1ccccc1)N(Cc1cccnc1)Cc1ccco1`, which differential viability (reversal) is on record?
The differential viability (reversal) was 12.7% (inactive).

Which differential viability (reversal) does the source give for `COc1ccccc1N1CCN(C(=O)C2CC=CCC2C(=O)O)CC1` (centres undefined) here?
Its differential viability (reversal) is 6.56% (inactive).

With `CN=C(C)C1=C(O)C(C(=O)OC)C(C)(C)CC1=O` (centres undefined) as the compound, how does the differential viability (reversal) read?
The differential viability (reversal) was 3.21% (inactive).

With `O=C(CN1C(=O)CC(c2ccccc2)=Nc2ccccc21)NCc1ccco1` as the compound, how does the differential viability (reversal) read?
The differential viability (reversal) was 12.9% (inactive).

Which differential viability (reversal) does the source give for `O=C(CP(=O)(c1ccccc1)c1ccccc1)N1CCCCC1` here?
Its differential viability (reversal) is 19% (inactive).
